Drawing on the supplement of paper PMC6555819, this text covers PBM binding z-score for seven sequences.

Holding throughout (test): PBM binding z-score (relative to random genomic background probes); higher = stronger binding; sequences stand for … in GC…GCGATTGACAGCGTAGAATGAAGG
Experiment [1] concerns FXR:RXRa (NR concentration 270 nM, RXRa partner concentration 90 nM). Put shortly:
(§1)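 Each nuclear receptor dimer, without ligand, was incubated for 1 h on custom Agilent 4×180K protein-binding microarrays. Binding was detected with antibodies against each partner (one per run), and scanned fluorescence was regression-normalized. The binding z-scores are referenced to random human genomic background probes.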

Experiment [2] relates to LXRa:RXRa (NR concentration 270 nM, RXRa partner concentration 90 nM). Put shortly:
as §1

The subject of experiment [3] is LXRa homodimer (NR concentration 270 nM). In short, it runs like this:
as §1

Experiment [4] deals with LXRb:RXRa (NR concentration 270 nM, RXRa partner concentration 90 nM). Put shortly: as §1
Experiment [5] has as its system LXRb homodimer (NR concentration 270 nM). Put shortly: as §1
The subject of experiment [6] is PPARa:RXRa (NR concentration 270 nM, RXRa partner concentration 90 nM). Put shortly:
as §1

The test system of experiment [7] is PPARg:RXRa (NR concentration 180 nM, RXRa partner concentration 90 nM). Put shortly:
as §1

Experiment [8] concerns PPARg:RXRa 270nM:90nM, anti-RXR (NR concentration 270 nM, RXRa partner concentration 90 nM). In short, it runs like this:
as §1

Experiment [9] has as its system PPARg:RXRa 30nM:10nM, anti-RXR (NR concentration 30 nM, RXRa partner concentration 10 nM). In short, it runs like this: as §1
Experiment [10] has as its system PPARg:RXRa 90nM:30nM, anti-RXR (NR concentration 90 nM, RXRa partner concentration 30 nM). In short, it runs like this: as §1
The subject of experiment [11] is PPARg:RXRa DBDmut IVT, anti-RXR (DBD mutation: RXRa K156A/R161A, NR concentration 270 nM, RXRa partner concentration 90 nM). Put shortly:
as §1

For experiment [12], the system named is PPARg:RXRa IVT, anti-PPARg (NR concentration 270 nM, RXRa partner concentration 90 nM). In short, it runs like this: as §1
Experiment [13] concerns PPARg DBDmut:RXRa IVT, anti-PPARg (DBD mutation: PPARg1 K132A/R137A, NR concentration 270 nM, RXRa partner concentration 90 nM). Put shortly: as §1
For experiment [14], the system named is PPARg DBDmut IVT, anti-PPARg (DBD mutation: PPARg1 K132A/R137A, NR concentration 270 nM). Put shortly: as §1
In experiment [15] the test system is PPARg homodimer (NR concentration 180 nM). Put shortly: as §1
The test system of experiment [16] is PXR:RXRa (NR concentration 270 nM, RXRa partner concentration 90 nM). Put shortly: as §1
In experiment [17] the test system is PXR homodimer (NR concentration 270 nM). In short, it runs like this: as §1
Experiment [18] concerns RARa:RXR (NR concentration 270 nM, RXRa partner concentration 90 nM). In short, it runs like this: as §1
For experiment [19], the system named is RARa homodimer (NR concentration 270 nM). Put shortly: as §1
Experiment [20] relates to RARb:RXRa (NR concentration 270 nM, RXRa partner concentration 90 nM). In short, it runs like this:
as §1

In the case of CCTATCAGGCCAATCTGGGTCACTCAAGGCTTGA, the PBM binding z-score was 0.68 in experiment [1]; 1.71 in experiment [2]; -0.155 in [3]; 1.02 in experiment [4]; 0.106 in experiment [5]; 3.29 in experiment [6]. Besides, the PBM binding z-score in experiment [7] amounted to 2.26; in experiment [8] it was 2.47; in experiment [9], 0.43; in [10], 1.76; in [11] it was 4.25; in experiment [12] it was 5.29. Further, the PBM binding z-score was 0.637 in experiment [13]; -0.095 in [14]; 1.45 in [15]; 1.27 in experiment [16]; -0.29 in experiment [17]; 2.62 in [18]. The PBM binding z-score in experiment [19] amounted to 0.00198; in [20], 1.75.

With AATACTGGGTCATCGTAGGCCAGAGTACGCACAG, the PBM binding z-score in experiment [1] worked out at 3.75; in experiment [2] it was 4.06; in experiment [3], 1.07; in [4], 2.04; in [5], 0.0752; in experiment [6], 4.49. Also, the PBM binding z-score in experiment [7] was found to be 6.86; in experiment [8], 5.4; in experiment [9], 3.02; in experiment [10], 4.86; in experiment [11], 6.46; in [12] it was 6.97. For the same sequence, the PBM binding z-score in experiment [13] amounted to 1.65; in [14], 2.15; in [15], 1.67; in [16], 2.44; in experiment [17], 0.428; in [18] it was 2.35. Besides, the PBM binding z-score in experiment [19] amounted to 0.903; in [20] it was 3.49.

For the sequence TCATAAAGGTAAAAGGTGAAAGTCGGTGTGGTAA, the PBM binding z-score worked out at 3.11 in [1]; 2.59 in experiment [2]; 0.231 in experiment [3]; 2.75 in [4]; 0.0475 in [5]; 5.08 in [6]. Moreover, the PBM binding z-score in experiment [7] was 6.24; in [8], 6.25; in [9], 6.38; in experiment [10], 6.73; in [11] it was 3.49; in [12], 3.5. In addition, the PBM binding z-score is 0.634 in experiment [13]; 0.86 in [14]; 2.26 in [15]; 2.56 in experiment [16]; 0.65 in [17]; 4 in experiment [18]. Further, the PBM binding z-score in experiment [19] amounted to 1.25; in experiment [20], 2.54.

With TGAATGGGGTTATAAGATCAGGGAACGTTGCAAA, the PBM binding z-score was 3.48 in experiment [1]; 2.4 in [2]; 0.471 in experiment [3]; 4 in experiment [4]; 2 in experiment [5]; 4.74 in experiment [6]. The PBM binding z-score in experiment [7] was 3.24; in experiment [8] it was 3.32; in experiment [9], 1.77; in [10], 2.79; in [11] it was 2.58; in experiment [12] it was 2.71. Further, the PBM binding z-score in experiment [13] came to 2.28; in experiment [14], 1.59; in [15], 2.39; in experiment [16], 2.25; in [17] it was 1.48; in [18] it was 3.06. The PBM binding z-score is 2.01 in experiment [19] and 1.69 in experiment [20].

With TATACAGGGTCAAGGGCCAGAGTACGAATGTCGA, the PBM binding z-score in experiment [1] turned out to be 6.63; in experiment [2] it was 5.65; in experiment [3] it was 1.91; in experiment [4] it was 4.4; in experiment [5] it was 2.42; in experiment [6], 5.8. Besides, the PBM binding z-score stood at 7.15 in [7]; 6.47 in experiment [8]; 3.84 in experiment [9]; 5.91 in experiment [10]; 2.4 in experiment [11]; 4.69 in experiment [12]. Besides, the PBM binding z-score in experiment [13] is 2.98; in [14], 1.83; in experiment [15], 3.27; in [16], 3.99; in [17] it was 0.571; in experiment [18], 4.97. Besides, the PBM binding z-score is 1.16 in [19] and 4.61 in [20].

With GCACACAGGTGAAACGCAGGTAACTCAGGGTGGC, the PBM binding z-score is 0.021 in experiment [1]; 0.302 in experiment [2]; -0.342 in experiment [3]; -0.349 in experiment [4]; -0.845 in experiment [5]; 0.939 in experiment [6]. Also, the PBM binding z-score in experiment [7] is 0.853; in [8], 0.355; in experiment [9], -0.481; in [10], -0.0562; in experiment [11], 1.25; in experiment [12], 1.35. Also, the PBM binding z-score was -0.286 in experiment [13]; -0.23 in [14]; -0.0515 in experiment [15]; -0.134 in experiment [16]; -0.747 in experiment [17]; 0.575 in [18]. Besides, the PBM binding z-score was -0.648 in experiment [19] and 0.803 in [20].

Take CCTACTGGGCCATCAGGTCATTGGTATCAACGTT: the PBM binding z-score in experiment [1] is 1.47; in [2], 1.25; in experiment [3], 1.08; in [4] it was 1.78; in experiment [5] it was -0.424; in experiment [6] it was 2.91. In addition, the PBM binding z-score was found to be 2.98 in [7]; 3.68 in experiment [8]; 1.17 in [9]; 2.79 in [10]; 4.05 in experiment [11]; 5.2 in [12]. Moreover, the PBM binding z-score in experiment [13] is -1.01; in [14] it was -0.269; in experiment [15], 1.09; in [16] it was 1.67; in experiment [17], 0.395; in [18], 2.04. Further, the PBM binding z-score in experiment [19] is -0.0401; in experiment [20] it was 2.25.
